Experimental data: PubChem BioAssay AID588497 (NMMLSC, 2011)
Hit rate of the full screen: of about 360,000 compounds, about 780 (0.22%) were called active. About 4% were inconclusive and are not listed. The list comes from a sample in which actives are over-represented; it also holds similar structures and randomly drawn compounds. Values without a mark were called inactive. No stated cut-off is given here; in the data, active means inhibition above about 35% (passing the limit was not always enough); inconclusive means no clear call, values can overlap the other calls.

Tested on: Botulinum neurotoxin type F light chain protease (Clostridium botulinum)
Assay: BoNT/F light chain protease inhibitors, primary screen, biochemical, flow cytometry, MLPCN library (AID 588497); further: plate controls were buffer without enzyme for full effect and enzyme alone for no effect
Conditions: Multiplex microsphere protease cleavage assay, at 10 µM, stronger effect = higher value

Structure (SMILES)	inhibition
COc1ccc(CC(N)c2csc(NC(=O)NC(c3ccccc3)c3ccccc3)n2)cc1 (stereo not drawn)	-27.6%
COc1ccc(CNC(=O)CN(c2ccc(OC)c(Cl)c2)S(=O)(=O)c2ccc(C)cc2)cc1	-6.9%
COc1ccc(-c2cc(NC(C)=O)c3ncc(-c4cc(OC)c(OC)c(OC)c4)n3c2)cn1	2.1%
CCC(C)(C(=O)NC1CCCCC1)N(C)C(=O)c1ccc2c(c1)OCO2 (stereo not drawn)	4%
OC(c1ccc(Cl)c(F)c1)c1ncc(-c2ccccc2Cl)[nH]1 (stereo not drawn)	-8.1%
COC(=O)CN(c1nc(C)c(Cl)c(OC)n1)S(=O)(=O)c1ccc(C)cc1	41.2% (active)
COc1ccc(C(c2nnnn2C2CCCC2)N2CCN(C/C=C/c3ccccc3)CC2)cc1 (stereo not drawn)	-6.6%
O=S(=O)(NC1CCCCC1N1CCCCC1)c1ccc(Cl)cc1 (stereo not drawn)	24.7%
Cc1cc(O)c(C(=O)/C=C/c2c(F)c(F)c(F)c(F)c2F)c(=O)o1	39.9% (active)
CCOc1ccc(CCN2C(=S)N([C@@H](CC(C)C)CN3CCC[C@@H]3CN3C(=S)NC[C@@H]3Cc3ccc(O)cc3)C[C@@H]2CC(C)C)cc1	-7.7%
COc1ccc(/C=N/N(C)C2=NS(=O)(=O)c3ccccc32)cc1OC	-14.8%
O=C1/C(=C/c2ccc(F)cc2)SC(=S)N1NS(=O)(=O)c1ccccc1	0.7%
COc1ccc(Br)c(Cn2c(C)c(C(=O)NCc3cccs3)sc2=O)c1	3.6%
CC(C)Oc1ccc(C(=O)Nc2cc(=O)n(C)c(=O)n2C)cc1	-0.5%
CC(=O)Oc1ccc(NC(=O)CCC2CCCCC2)c(C(=O)O)c1	37.7% (active)
COc1ccc(CC(N)c2csc(NC(=O)Nc3ccc(C(C)C)cc3)n2)cc1 (stereo not drawn)	-11.1%
Cc1ccc2[nH]cc(CCNC(=O)C3CCCCC3)c2c1	50% (active)
Cc1ccc2[nH]c(=O)c(CN(CCCN(C)C)C(=O)Nc3cccc(Cl)c3)cc2c1	1%
CC(=O)Nc1cncc(-c2ccccc2CO)n1	-2.7%
COc1ccccc1-n1cn[nH]c1=S	0.3%

Structure (SMILES)	inhibition
COc1ccccc1CNC(=O)C1CCN(S(C)(=O)=O)CC1	-1.3%
CC1Cc2ccccc2N1C1=CC(=O)CC(C)(C)C1 (stereo not drawn)	-1.7%
CC(=O)Nc1cc(-c2cccc(CO)c2)cn2c(-c3cccc(C(F)(F)F)c3)cnc12	0.9%
CCc1nc2c(OCc3ccc(C(F)(F)F)cc3)cccn2c1N(C)C(=O)CC(C)C	0.4%
CN1CCN(CC#CCC2(O)c3ccccc3-c3ccccc32)CC1	-6.9%
CC1(C(=O)NCc2ccc(F)c(F)c2)Cc2c(-c3ccc4c(c3)OCO4)ccnc2O1 (stereo not drawn)	-7.8%
COc1ccccc1N1CCN(CC(=O)NC(=O)NCc2ccco2)CC1	-6.6%
FC(F)(F)Oc1ccccc1C(c1nnnn1C1CCCCC1)N1CCN(C/C=C/c2ccccc2)CC1 (stereo not drawn)	-16.7%
CCCCCc1c(-c2cccc(Br)c2)ncn1CCc1ccccc1OC	-6.3%
CC(C)Nc1nc(NCCOc2ccccc2Cl)c2sccc2n1	-12.7%
CC(=O)Nc1cccc(-c2ccnc3c2CC(C)(C(=O)NCc2ccccc2)O3)c1 (stereo not drawn)	-1.6%
COc1ccc(-c2cc(NC=O)c3ncc(-c4cc(OC)c(OC)c(OC)c4)n3c2)c(OC)c1	-7.7%
COC(=O)CNc1nc(Cl)nc(N2CCC(C)CC2)n1	-7.3%
CCOc1nnc(C)c2c(C)n(-c3cccc(Cl)c3)nc12	46.5% (active)
COc1ccc(-c2coc3c(C(=O)NC(C)C)cccc23)c(C)c1	-5.4%
CC1=C(C(=O)N(C(C)C)C(C)C)CC(CC(=O)NCCCCc2ccccc2)C(=O)N1CCC1=CCCCC1 (stereo not drawn)	-9.4%
Cc1ccc(Cc2c(-c3ccc(Cl)cc3)nc3c4ccccc4ccn23)cc1	-5.5%
COc1cc(C(=O)N2CCN(C3CCC(C)CC3)CC2)cc(OC)c1OC (stereo not drawn)	-2.2%
C/C(=N\NC(=O)c1ccccc1F)c1ccccn1	-0.7%
Cc1cc(Br)cn2c(Cc3cccc(F)c3)c(-c3cccc(Br)c3)nc12	5.5%

Structure (SMILES)	inhibition
CC(C)Cc1ccc(-c2cc3nc(NCc4cccc(Cl)c4)ccn3n2)cc1	-1.6%
Fc1cccc(Cc2c(-c3ccc(Cl)cc3)nc3ccc(Cl)cn23)c1	-6%
COc1cc(/C=C2\SC(=S)N(Nc3ncc(C(F)(F)F)cc3Cl)C2=O)cc(OC)c1OC	43.1% (active)
CCOC(=O)C1=CCC2C(=O)N(Cc3ccccc3)C(=O)C12 (stereo not drawn)	7.8%
COc1cc(/C=C/C(=O)N2c3ccccc3Sc3ccc(C(F)(F)F)cc32)cc(OC)c1OC	-24.7%
CCOc1ccc(NC(=O)CC2NCCNC2=O)cc1 (stereo not drawn)	-3.7%
COc1ccccc1CNC(=O)[C@@H]1CCCN1C(=O)[C@@H]1Cc2ccccc2CN1C(=O)OC(C)(C)C	-3.1%
O=S1(=O)N=C(N(CCO)/N=C/c2ccccc2F)c2ccccc21	74.7% (active)
COC(=O)[C@@]1(Sc2ccc(C)cc2)CC(=O)N(c2cccc(SC)c2)[C@@H]1c1ccccc1	4.9%
Cc1cc(O)c(Sc2ccccc2)c(=O)o1	-0.7%
CN1CCN(c2ccc(NC(=O)c3ccccc3)cc2)CC1	38.8% (active)
Cc1ccc(NC(=O)c2ccco2)cc1	-6%
CN(Cc1cn(Cc2ccc(C(F)(F)F)cc2)nn1)C1CN(Cc2cn(Cc3ccc(C(F)(F)F)cc3)nn2)S(=O)(=O)C1 (stereo not drawn)	-10.7%
CCN1CCN(C(C(=O)NC2CCCC2)c2cc3c(cc2[N+](=O)[O-])OCO3)CC1 (stereo not drawn)	35.9% (active)
Cc1cccc(C)c1Cn1c(C)c(C(=O)NCc2cccc(Cl)c2)sc1=O	-3.1%
CCCNC(=O)c1cc2c(c(-c3cccc(-c4ccc(C#N)cc4)c3)n1)[C@@H](CCO)N(C(=O)CC)C2	-8.6%
CC(C)Cc1nnc(NC(=O)CN2C(=O)NC3(CCCCC3)C2=O)s1	7.7%
CC(=NNC(=S)N1CCCCCC1)c1ccccn1	55% (active)
